# Assay results published in PubChem BioAssay AID1626 (SRMLSC, 2009).
# The whole screen tested about 220,000 compounds, of which about 2,000 (0.91%) were called active. About 2% were inconclusive and are not listed. Cut-off read from the data, not from the text of the source: inconclusive = inhibition above about 80% without an active follow-up result; inactive = below that; test concentration not stated here. These entries were drawn from the full list. Results with a measured potency or affinity are listed apart.
# Test: M. tuberculosis H37Rv growth inhibitors, H37Rv strain (AID 1626);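 note: bacteria incubated seven days before Alamar blue readout; 0% = bacteria only wells and 100% = bacteria with antibiotic wells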
# Conditions: stronger effect = higher value, concentration not given here
row,SMILES,inhibition
1,CS(=O)(=O)N(CC(=O)Nc1ccccc1C(=O)N1CCCC1)c1cccc([N+](=O)[O-])c1,3.06% (inactive)
2,Cc1csc(Nc2cccc3ccccc23)n1,6.85% (inactive)
3,Cc1ccc(C(=O)Nc2ccccc2-c2ccccc2)cc1[N+](=O)[O-],14.5% (inactive)
4,COC(=O)CSc1snnc1-c1ccc(F)cc1,-0.55% (inactive)
5,Cc1nn(Cc2c(Cl)cccc2Cl)c(Cl)c1/C=N/NC(=O)c1cccnc1,-3.52% (inactive)
6,CCc1ccc(NC(=O)C(NS(=O)(=O)c2cccc3nsnc23)c2ccccc2)cc1 (stereo unspecified),-4.05% (inactive)
7,Cc1ccc(NC(=O)c2ccccc2)cc1OC(=O)c1ccccc1,6.17% (inactive)
8,Cc1cccc(C(=O)Nc2cccc(OC(=O)c3cccc(C)c3)c2)c1,11.6% (inactive)
9,OCCN1CCN(CC(O)COc2ccc(Cl)cc2)CC1 (stereo unspecified),1.07% (inactive)
10,OCCN1CCN(CC(O)COc2ccc(-c3ccccc3)cc2)CC1 (stereo unspecified),5.51% (inactive)
11,Cc1ccc(CS(=O)(=O)CCC(=O)NCCC2=CCCCC2)cc1,7.74% (inactive)
12,CCCCc1n[nH]c(=S)n1Cc1ccccc1,-1.46% (inactive)
13,COc1cccc2[nH]c3c(N4CCC5(CC4)OCCO5)ncnc3c12,1.2% (inactive)
14,CC1(C)C=Cc2c(ccc3c2OC[C@@H](c2ccc(O)cc2O)C3)O1,1.16% (inactive)
15,CC(C)=CCc1cc([C@@H]2COc3c(ccc4c3C=CC(C)(C)O4)C2)c(O)cc1O,8.4% (inactive)
16,COc1ccc2nc(NC(=O)c3cc(S(=O)(=O)N4CCOCC4)ccc3C)sc2c1,14.6% (inactive)
17,O=C(c1cn(-c2ccccc2)nc1-c1ccccc1)N1CCOCC1,-8.16% (inactive)
18,COc1ccccc1/C=N/NC(=S)NCc1ccco1,-0.41% (inactive)
19,CCOC(=O)c1ccc2[nH]c3c(c2c1)CCCC3C(=O)OCC (stereo unspecified),-4.38% (inactive)
20,CCOC(=O)C1CCCc2c1[nH]c1c(C(=O)O)cccc21 (stereo unspecified),-6.94% (inactive)
21,CCOc1ccc(S(=O)(=O)N/N=C2/CC(c3ccccc3)Oc3ccccc32)cc1 (stereo unspecified),-11.9% (inactive)

row,SMILES,inhibition
1,COC(=O)C1C(c2ccccc2)C=CC(c2ccccc2)C1C(=O)O (stereo unspecified),1.24% (inactive)
2,Cc1ccc(NC2=C(Cl)C(=O)c3ccccc3C2=O)cc1,-1.97% (inactive)
3,CCCCNC1=CC(=O)C(=O)c2ccccc21,1.34% (inactive)
4,COC1=C(Nc2ccc(C)cc2)C(=O)c2ccccc2C1=O,12.8% (inactive)
5,O=C1C=C(Nc2ccccc2C(=O)O)c2ccccc2C1=O,1.72% (inactive)
6,O=C1C=C(Nc2ccc(O)cc2)C(=O)c2ccccc21,5.07% (inactive)
7,O=C1C(Nc2ccccc2)=C(NS(=O)(=O)c2ccccc2)C(=O)c2ccccc21,8.84% (inactive)
8,O=C1C(Cl)=C(Nc2ccccc2)C(=O)c2ccccc21,-1.42% (inactive)
9,O=C1C(Nc2ccccc2)=C(N2CCCCC2)C(=O)c2ccccc21,-1.08% (inactive)
10,O=C(c1cc(-c2ccc(Cl)cc2)n(-c2ccc(Cl)c(Cl)c2)n1)N1CCOCC1,-1.31% (inactive)
11,Cc1ccc(OCC(=O)Nc2cccc3nsnc23)c(C)c1,7.75% (inactive)
12,COCOc1ccc(C=O)cc1OCOC,-3.9% (inactive)
13,COc1cc(Cl)c(C)cc1NC(=O)c1ccc(S(C)(=O)=O)cc1,3.38% (inactive)
14,CCOc1cc(C=O)ccc1OS(=O)(=O)c1ccc(NC(C)=O)cc1,5.36% (inactive)
15,COc1ccc(CN2C(=O)c3oc4ccccc4c(=O)c3C2c2ccc(O)c(OC)c2)cc1 (stereo unspecified),-7.03% (inactive)
16,Cc1onc(-c2cccc(Cl)c2Cl)c1C(=O)O/N=C(\N)c1ccc([N+](=O)[O-])o1,67% (inactive)
17,O=c1nc(NCc2ccco2)sc2ncccc12,-7.68% (inactive)
18,O=C1c2ccc(Oc3ccc4c(c3)C(=O)N(CCCCO)C4=O)cc2C(=O)N1CCCCO,-9.34% (inactive)
19,Cc1ccc2c(c1)C(=O)N(CCCCO)C2=O,-0.27% (inactive)
20,COCCNC(=O)c1ccc2c3n(nc2c1)-c1ccc(Cl)cc1CO3,-12.9% (inactive)
21,CCOC(=O)c1sc(NC(=O)CCN2CCC(C)CC2)c(C(=O)OCC)c1C,5.65% (inactive)

row,SMILES,inhibition
1,O=C(COc1ncnc2ccccc12)c1ccc2c(c1)OCCO2,-5.58% (inactive)
2,O=C(O)[C@H]1CCCC[C@H]1C(=O)Nc1ccc(Nc2ccccc2)cc1,3.28% (inactive)
3,O=C(O)C1CC=CCC1C(=O)Nc1ccccc1 (stereo unspecified),-3.59% (inactive)
4,CCCc1cc(=O)n2[nH]c(NCc3ccc(OC)c(OC)c3)nc2n1,3.17% (inactive)
5,Cc1ccc(C)c(NC(=O)C(Sc2ncnc3ccccc23)c2ccccc2)c1 (stereo unspecified),-1.19% (inactive)
6,CCOc1ccc(NS(=O)(=O)c2cc(NC(=O)c3ccc(C)cc3)ccc2Cl)cc1,11.8% (inactive)
7,O=C(Nc1ccc(OC(F)F)c(Cl)c1)c1cccc(OC(F)F)c1,10.2% (inactive)
8,COc1ccc(NC(=O)c2cccc(OC(F)F)c2)cc1Cl,0.2% (inactive)
9,CC(NC(N)=O)C(=O)Nc1ccc(Cl)c(S(=O)(=O)Nc2ccc(Cl)cc2)c1 (stereo unspecified),0.16% (inactive)
10,CCOC(=O)c1cc(NC(=O)NCc2ccco2)c(C)nc1C,-7.42% (inactive)
11,O=c1cc(N2CCCCC2)c2ccccc2o1,-1.79% (inactive)
12,CCOc1cc(CN2CCN(c3cccc(C(F)(F)F)c3)CC2)ccc1O,-11.9% (inactive)
13,CCC/C=N/NC(=O)c1cccc(Br)c1,7.16% (inactive)
14,COc1ccc(-c2nsc(SCC(=O)NCc3ccc4c(c3)OCO4)n2)cc1,6.74% (inactive)
15,O=C(CSc1nc(-c2ccccc2Cl)ns1)Nc1ccc2c(c1)OCO2,98.8% (inactive)
16,Cc1ccccc1-c1nsc(SCC(=O)Nc2ccc3c(c2)OCO3)n1,16.3% (inactive)
17,Cc1ccc(-c2nsc(SCC(=O)NCc3ccc4c(c3)OCO4)n2)cc1,13.2% (inactive)
18,Cc1ccc(NC(=O)C2CCCN(C(=O)c3ccc(Cl)cc3)C2)cc1C (stereo unspecified),2.5% (inactive)
19,CC1=NN(C(=O)c2ccco2)C(O)(c2ccccc2)C1 (stereo unspecified),-2.5% (inactive)
